Reference: PubChem BioAssay (NCATS)
Results filed as inconclusive are left out. A call without a number means that no potency is given here. Values without a mark were called inactive. Calls of active or inactive are those of the source. Calls come from the whole dose curve; as a rule, active = well fitted curve in the direction sought with a large enough effect; inconclusive = small, poorly fitted or top-dose-only effect, or another doubt; inactive = no such curve, though single readings can be large; an effect the other way counts as inactive or inconclusive.

How the values were obtained:
[1] = molecular target: Cellular tumor antigen p53 (Homo sapiens) (UniProt P04637); assay: Primary qHTS for small molecule compounds that upregulate eGFP-tagged delta133p53alpha (in N-terminal) cells. (AID 2060322); conditions: NCI-H358 eGFP-delta133p53alpha fluorescence, 24 h; activation: hits give high values; note: nearly all actives have a fitted effect of over 75% in size; note: potency is the fitted concentration of half-maximal effect; for activation: series mostly up to about 56 µM
Summary of the method: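 NCI-H358 cells pre-induced 24 h with 10 ng/ml doxycycline to express N-terminal eGFP-delta133p53alpha, then dosed 24 h at 37C without doxycycline; fixed, Hoechst-stained, GFP intensity by laser scanning cytometry, normalized to DMSO (0%) and 57.5 uM 5-azacytidine (100%).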

[2] = molecular target: Aldehyde dehydrogenase, mitochondrial (Homo sapiens) (UniProt P05091); assay: qHTS for Inhibitors of the Aldehyde Dehydrogenase Family (ALDH2) Primary screen (AID 2061308); note: nearly all actives have a fitted effect of over 55% in size
[3] = molecular target: Retinaldehyde dehydrogenase 3 (Homo sapiens) (UniProt P47895); assay: qHTS for Inhibitors of the Aldehyde Dehydrogenase Family (ALDH1A3) Primary screen (AID 2061315)

Chain of Cellular tumor antigen p53 (Homo sapiens) (P04637 whole entry, looked up): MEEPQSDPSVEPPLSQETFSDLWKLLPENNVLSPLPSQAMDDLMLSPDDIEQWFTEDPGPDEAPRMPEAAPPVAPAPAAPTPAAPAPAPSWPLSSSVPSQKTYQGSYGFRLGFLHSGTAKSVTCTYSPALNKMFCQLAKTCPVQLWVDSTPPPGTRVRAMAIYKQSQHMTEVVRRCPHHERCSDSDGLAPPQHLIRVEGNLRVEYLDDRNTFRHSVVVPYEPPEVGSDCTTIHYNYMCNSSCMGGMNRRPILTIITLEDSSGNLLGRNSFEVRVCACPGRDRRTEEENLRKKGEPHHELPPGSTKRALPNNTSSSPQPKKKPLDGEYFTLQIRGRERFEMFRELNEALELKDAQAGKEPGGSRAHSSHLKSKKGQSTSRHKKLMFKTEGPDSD

| SMILES | activation [1] [%] | Potency [2] | Potency [3] | Potency [1] |
| --- | --- | --- | --- | --- |
| C=C1[C@@H]2CC[C@@]3(C)[C@H](c4ccoc4)OC(=O)C[C@]13O[C@H]1CC(=O)C(C)(C)[C@H](C(O)C(=O)OC)[C@]12C (stereo partly drawn) | 8.04 | inactive | inactive | – |
| O=C(O)Cc1nn(Cc2nc3cc(C(F)(F)F)ccc3s2)c(=O)c2nccnc12 | -6.33 | inactive | inactive | – |
| CC1(C)CC=C(c2cnc3ccccc3c2)c2cc(C(=O)Nc3ccc(C(=O)O)cc3)ccc21 | 3.34 | inactive | inactive | – |
| CC(=O)O[C@@H]1C(=O)C(C)=C(CCC(C)CC(=O)O)[C@@]2(C)CCCC(C)(C)C12 (stereo partly drawn) | 0.893 | inactive | inactive | – |
| C[C@@H](CC[C@@H]1[C@@]2(C)CCCC(C)(C)C2CC[C@@]1(C)O)CC(=O)O (stereo partly drawn) | -12.2 | inactive | inactive | – |
| COC(=O)C1=CO[C@@H](O[C@@H]2O[C@H](CO)[C@@H](O)[C@H](O)[C@H]2O)[C@@H]2C(C)CC(=O)[C@]12O (stereo partly drawn) | 1.79 | inactive | inactive | – |
| N#Cc1ccc(N2N=C3c4ccc(C(=O)O)cc4CC[C@@H]3[C@@H]2C2CCCC2)cc1Cl | -25 | inactive | inactive | – |
| CC(=O)OC1CC(C)(C(=O)O)CC2C3=CC(=O)C4C5(C)CCC(OC6OC(C(=O)O)C(O)C(O)C6OC6OC(C(=O)O)C(O)C(O)C6O)C(C)(C)C5CCC4(C)C3(C)CCC12C (stereo not drawn) | -4.46 | inactive | inactive | – |
| CC1=C[C@H](O)[C@H]2C(C)(C)CCC[C@]2(C)[C@@]1(O)CO | -2.68 | inactive | inactive | – |
| CC1(C=O)CCCC2(C)C1CCC13CC(CO)C(CCC12)C3 (stereo not drawn) | -9.92 | inactive | inactive | – |
| Cc1nc(Nc2n[nH]c3c2CN(C(=O)NC(CN(C)C)c2ccccc2)C3(C)C)c2sccc2n1 (stereo not drawn) | – | inactive | inactive | 10.7 µM (active) |
| C=C(C(=O)O)[C@@H]1CC=C2CCC[C@H](C)[C@@]2(C)C1 | -21.4 | inactive | inactive | – |
| COc1c(C)c(OCC=C(C)C)cc2c1C(=O)NC2=O | -12.2 | inactive | inactive | – |
| CCC(C)C(C(=O)O)N1Cc2c(OCC=C(C)C)c(C)c(OC)c(C(=O)O)c2C1=O (stereo not drawn) | 5.34 | inactive | inactive | – |
| OC[C@H]1O[C@@H](OC[C@H]2O[C@@H](OCc3ccccc3)[C@H](O)[C@@H](O)[C@@H]2O)[C@H](O)[C@@H](O)[C@@H]1O | -3.82 | inactive | inactive | – |
| C=C1C(=O)O[C@@H]2/C=C(\C)CC/C=C(\C(=O)O[C@@H]3O[C@H](CO)[C@@H](O)[C@H](O)[C@H]3O)CC[C@@H]12 | -5.36 | inactive | inactive | – |
| O=C(OCc1ccccc1O[C@@H]1O[C@H](CO)[C@@H](O)[C@H](O)[C@H]1O)C1(O)C=CCCC1O (stereo partly drawn) | -2.29 | inactive | inactive | – |
| FC(F)(F)c1cc(-c2ncn(/C=C\c3nnco3)n2)cc(C(F)(F)F)c1 | 7.67 | inactive | inactive | – |
| O=C(O)CCc1c(C(=O)O)[nH]c2cc(Cl)cc(Cl)c12 | 3 | inactive | inactive | – |
| OC[C@H]1O[C@@H](OC(CCCCc2ccc(O)cc2)CCc2ccc(O)cc2)[C@H](O[C@@H]2OC[C@](O)(CO)[C@H]2O)[C@@H](O)[C@@H]1O (stereo partly drawn) | -24.4 | inactive | inactive | – |
| COc1ccc([C@H]2OC[C@H]3[C@@H]2CO[C@@H]3c2ccc(O[C@@H]3O[C@H](CO)C(O)[C@H](O)[C@H]3O)c(OC)c2)cc1OC (stereo partly drawn) | -1.79 | inactive | inactive | – |
| CCOC(=O)N1CCC(N2CCC[C@@H](NC(=O)c3ccccc3C)C2)CC1 | -2.86 | inactive | inactive | – |
| Cc1cccc(/C=N/Nc2cc(N3CCOCC3)n3nc(-c4ccncc4)cc3n2)c1 | – | inactive | inactive | 19 µM (active) |
| C[C@@H]1O[C@@H](OC[C@H]2O[C@@H](OCC3CCC4CC3C4(C)C)[C@H](O)[C@@H](O)[C@@H]2O)[C@H](O)[C@H](O)[C@H]1O (stereo partly drawn) | 16.1 | inactive | inactive | – |
| C=C(C(=O)O)C1CCC(C)C2CCC(=O)OC2(C)C1 (stereo not drawn) | 18.8 | inactive | inactive | – |
| Nc1nc2c(ncn2[C@@H]2O[C@@H]3COP(=O)(O)O[C@H]3[C@H]2O)c(=O)[nH]1 | 12.3 | inactive | inactive | – |
